TDP1 block: blocks human tyrosyl-DNA phosphodiesterase 1. Q9NUW8. AID 485290. 350,000 compounds, 0.28% hits. recombinant TDP1, AlphaScreen DNA substrate cleavage. Potency, µM (series often up to 130 µM), for the others: top-dose activity change, negative = inhibition, usual class: inhibitors; further: potency means the concentration at half of the fitted maximal effect; on the % scale 0 is the no-effect control and ±100 the full control effect; nearly all actives have a fitted effect of over 40% in size
Target sequence (Q9NUW8 whole entry, looked up): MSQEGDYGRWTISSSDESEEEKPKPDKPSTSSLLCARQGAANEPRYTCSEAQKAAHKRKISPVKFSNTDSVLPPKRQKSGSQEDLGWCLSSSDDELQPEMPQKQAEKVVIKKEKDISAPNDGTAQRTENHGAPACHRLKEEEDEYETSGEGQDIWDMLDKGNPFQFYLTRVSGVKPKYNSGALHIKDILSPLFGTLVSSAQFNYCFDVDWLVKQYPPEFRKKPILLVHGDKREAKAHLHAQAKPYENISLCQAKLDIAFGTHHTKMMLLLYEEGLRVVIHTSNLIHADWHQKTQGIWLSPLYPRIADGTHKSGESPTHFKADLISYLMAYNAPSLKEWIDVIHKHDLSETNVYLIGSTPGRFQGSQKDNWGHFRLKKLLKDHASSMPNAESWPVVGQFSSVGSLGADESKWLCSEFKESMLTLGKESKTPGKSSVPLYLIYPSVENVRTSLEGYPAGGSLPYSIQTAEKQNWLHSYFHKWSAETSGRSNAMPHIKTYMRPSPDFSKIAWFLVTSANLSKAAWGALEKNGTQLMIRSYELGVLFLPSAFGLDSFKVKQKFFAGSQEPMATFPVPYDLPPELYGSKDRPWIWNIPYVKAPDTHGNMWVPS
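Here, a 5' biotin and 3' phosphotyrosine-FITC DNA oligonucleotide reports Tdp1 activity: intact substrate bridges AlphaScreen beads, while cleavage leaves a 3' phosphate and drops signal. All incubations at room temperature.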
DT40 TDP1 CPT: DT40-hTDP1 cell growth loss with CPT | Potency, µM (doses to about 46.2 µM), without a hit: at the highest dose activity change, negative = growth inhibition, most hits filed as inhibitors | chicken DT40 Tdp1-/-;hTDP1 cells + 20 nM CPT, ATP luminescence, 48 h | AID 686979 | 420,000 compounds, 12% hits; further: potency means the concentration at half of the fitted maximal effect; on the % scale 0 is the no-effect control and ±100 the full control effect; nearly all actives have a fitted effect of over 55% in size
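Chicken DT40 Tdp1-/- cells stably complemented with human TDP1 were seeded at 400 cells/well in medium containing 20 nM camptothecin, exposed to pin-transferred compounds, and grown at 37 °C for at least 48 hr. Viability was read as ATP luminescence.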
TDP1 cell noCPT: qHTS for Inhibitors of human tyrosyl-DNA phosphodiesterase 1 (TDP1): qHTS in cells in absence of CPT; Potency, µM (top dose mostly 46.2 µM), for the others: at the highest dose activity change, negative = growth inhibition, actives largely listed as inhibitors; 420,000 compounds, 15% hits; AID 686978, 2013; DT40 Tdp1-/- hTDP1 cells, no CPT, ATP luminescence, 48 h; further: potency means the concentration at half of the fitted maximal effect; on the % scale 0 is the no-effect control and ±100 the full control effect; nearly all actives have a fitted effect of over 55% in size
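Growth of hTDP1-complemented DT40 Tdp1-knockout cells is measured by ATP luminescence after at least 48 hr compound exposure at 37 °C, with DMSO substituting for the 20 nM CPT used in the parallel screen.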
TGFb SMAD3 inh: TGF-b pathway inhibition. HepG2 CAGA-GFP TGF-b/SMAD3 reporter, GFP fluorescence, 18 h; TGF-beta stimulated, 500 pg/mL final. AID 588855. 410,000 compounds, 1.2% hits. Potency, µM (highest dose often 46.1 µM), for the others: top-dose activity, negative = inhibition, usual class: inhibitors; further: potency means the concentration at half of the fitted maximal effect; on the % scale 0 is the no-effect control and ±100 the full control effect; nearly all actives have a fitted effect of over 65% in size
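First, reporter cells (HEPG2 CAGA-GFP) rested 2 h at 37 degrees C. Next, compounds were pinned in and TGF-beta added to 500 pg/mL final. After 18 h, GFP was imaged per cell and summed per well.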
IL1B secr inh: inflammasome signaling inhibition, IL-1 beta readout; THP-1 LPS/ATP IL-1B secretion, AlphaLISA, 16 h; stronger effect = lower value; activity change, % at 57.5 µM; 360,000 compounds, 4.7% hits; in the data active means activity change below about -50%; inconclusive means mostly about -30% to -49%; further: on the % scale 0 is the no-effect control and ±100 the full control effect
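Secreted IL-1B measured by AlphaLISA bead assay after 16 h compound exposure of THP-1 cells; compounds (final up to 57.5 uM) added 1 h before LPS (250 ng/mL) and ATP (1.25 mM) stimulation; lower signal means less secretion.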
HepG2 viability: HepG2 cytotoxicity, counter-screen for TGF-b inhibitors; 410,000 compounds, 0.76% hits; Potency, µM (top dose mostly 46.1 µM), without a hit: at the top dose activity change, negative = cytotoxicity, usual class: cytotoxic; AID 588856; HepG2 CAGA-GFP viability, ATP luminescence, 18 h; further: potency means the concentration at half of the fitted maximal effect
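CellTiter-Glo luminescence gave cytotoxicity after 18 hours at 37 degrees C. The cells were HepG2 CAGA-GFP in 1% FBS DMEM, stimulated with 500 pg/mL TGF-beta after compound addition. %Activity was normalised to no-cell wells (complete cell-killing) and DMSO (no toxicity), and curves were fitted and classified.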
An asterisk follows results filed as active; u = inconclusive; x = no result given; [ ] = remark or other dose. An excerpt weighted towards active compounds, which were near 19% of everything screened. Unless noted, the call rests on the fitted dose curve; in most records, active means well fitted curve in the direction sought with a large enough effect; inconclusive means small, poorly fitted or top-dose-only effect, or another doubt; inactive means no such curve, though single readings can be large; an effect the other way counts as inactive or inconclusive.

SMILES | TDP1 block | DT40 TDP1 CPT | TDP1 cell noCPT | TGFb SMAD3 inh | IL1B secr inh | HepG2 viability
CS(=O)(=O)Nc1cccc(NC(=O)c2cccc3c(-c4cccc(C(N)=O)c4)coc23)c1 | x | 18µM* | u | 10% | u | -3%
COc1ccc(OC)c(CCNC(=O)c2cc3c(=O)oc4ccc(C)cc4c3s2)c1 | -1% | 2% | -24% | -14% | x | 0%
CN(Cc1ccc(F)cc1)C(=O)COc1ccccc1-c1ccccc1 | -5% | u | -28% | 14% | u | -4%
OCC(O)COc1cccc2ccccc12 (configuration not stated) | 1% | 0% | 0% | x | x | x
COc1ccc(NC(=O)Cn2nnc(-c3ccccc3NC(=O)c3ccco3)n2)cc1 | 4% | 2.9µM* | 2.6µM* | 10% | -2 | -34%
Cc1oc(-c2cccc(NC(=O)c3ccccn3)c2)nc1CNC(=O)c1cc(F)c(F)cc1F | x | -10%[9.04 µM] | -14% | x | x | x
O=C(NCC(=O)N1CCCC1)c1ccccc1F | 3% | 7% | 11% | -3% | -8 | 7%
CCCNC(=O)C1(C)CCCN(Cc2ccc(-c3ccccn3)cc2)C1 (configuration not stated) | x | 16µM* | 13µM* | -4% | -14 | -7%
COc1ccccc1N(C)S(=O)(=O)c1ccc(C(=O)N(C)Cc2ccc(OC(F)F)cc2)cc1 | x | 26µM* | 23µM* | u | -25 | -11%
CC(C)[C@@H](COc1ccccc1)N1CCN(Cc2ccccc2)CCC1=O | x | 11µM* | u | 0% | -4 | -27%
CCOC(=O)c1ccc(NC(=S)Nc2ccc3[nH]c(=O)[nH]c3c2)cc1 | 5% | -16% | -2% | 11% | 3 | 23%
CC(O)c1c(-c2ccccc2)nn(C)c1Cl (configuration not stated) | -3% | -2% | u | 1% | 0 | 0%
CC(C)C[C@@H](C(=O)NC1CCN(Cc2ccccc2)CC1)N1C(=O)N2CCc3c([nH]c4ccccc34)[C@@]2(C)C1=O | x | 12µM* | 21µM* | u | -25 | 13µM*
COc1ccc(C(=O)Nc2nnc(S(=O)(=O)N3CCCc4ccccc43)s2)cc1 | 3% | -2% | -3% | u | x | -23%
Cc1nnc2sc(SCc3cccc(Cl)c3)nn2c1=O | 1% | -8% | u | -11% | -100* | 3%
Cc1nc(NC2CCCCC2)c2nc(-c3ccccc3)n(C(C)CN(C)C)c2n1 (configuration not stated) | 7% | x | x | x | x | x
CCN(Cc1ccccc1)c1ccc(/C=N/NC(=O)c2cccc(S(=O)(=O)N3CCOCC3)c2)cc1 | 5% | u | 13µM* | 0% | 5 | -10%
O=C(NCc1ccccc1C(F)(F)F)c1cccc2c1C(=O)c1ccc(N3CCOCC3)cc1S2(=O)=O | -1% | -24% | -14% | -5% | 13 | -20%
O=C(Nc1ccc(N2CCOCC2)c(S(=O)(=O)Nc2ccc(Cl)cc2)c1)c1ccc(=O)[nH]n1 | -18% | -22% | -16% | -4% | -56* | -26%
CC(=O)c1ccc(S(=O)(=O)N2CCn3cccc3C2c2ccccc2F)cc1 (configuration not stated) | 8% | u | -44% | -23% | x | -24%
COC(=O)c1ccc(/C=N\NC(=O)CC(=O)NCCc2ccccc2)cc1 | 3% | 2% | 13µM* | -2% | 19 | 19%
CCOC(=O)C1(C)CCCCCN1C(=O)c1ccc(N(C)C)cc1 (configuration not stated) | x | u | 21µM* | -4% | 2 | 3%
CCOc1ccc(NC(=O)C(C)Oc2ccccc2C(=O)Nc2cccc(Cl)c2Cl)cc1 (configuration not stated) | -1% | u | 18µM* | -24% | 55 | -26%
COc1ccc(N2CCN(C(=O)c3ccc(Cn4c(=S)[nH]c5ccc(N6CCOCC6)cc5c4=O)cc3)CC2)cc1 | 3% | 23µM* | 18µM* | -1% | 18 | -4%
CC(=O)[C@H]1[C@H](C#N)CC2C3CC=C4C[C@@H](O)CCC4(C)C3CCC21C (some centres not stated) | 3% | x | x | x | x | x
SMILES | TDP1 block | DT40 TDP1 CPT | TDP1 cell noCPT | TGFb SMAD3 inh | IL1B secr inh | HepG2 viability
COc1ccc(-c2cc(C(=O)Nc3ccc(Cl)cc3Cl)c3ccccc3n2)cc1OC | -1% | u | u | -6% | 18 | 3%
Nc1ncccc1OCc1ccc(Cl)c(Cl)c1 | 7% | u | 26µM* | -16% | u | -58%
N#Cc1cccc(NC(=O)N2CC[C@@]3(CCCN(C(=O)c4ccco4)C3)C2)c1 | x | 4% | -9% | x | x | x
CCOC(=O)[C@]12CCCC=C1N(CCC1=CCCCC1)C(=O)[C@H](CC(=O)NCc1ccc(OC)c(OC)c1)C2 | x | 15µM* | 15µM* | x | -14 | x
CCOC(=O)c1c(-c2ccco2)csc1NC(=O)CSc1nnc(N)s1 | 0% | u | u | -11% | 40 | -20%
O=C(Nc1nnc2n1CCS2)c1ccc(F)cc1F | 0% | u | u | -2% | x | -7%
CC(C)c1ccc(NC(=O)[C@H]2O[C@@H]3OC(C)(C)O[C@@H]3[C@H]3OC(C)(C)O[C@H]32)cc1 | -5% | 5.2µM* | 21µM* | u | x | -9%
CCOC(=O)[C@]12CCCC=C1N(CCc1ccc(OC)c(OC)c1)C(=O)[C@H](CC(=O)N1CCSCC1)C2 | x | 16µM* | u | x | -10 | x
O=C(NC(=S)NC(c1ccccc1)c1ccncc1)c1ccccc1 (configuration not stated) | 4% | 15µM* | 12µM* | 6% | -79* | -33%
CCCCNc1ncnc2c1cnn2Cc1ccc(Cl)cc1 | x | 9.2µM* | 6.5µM* | -13% | -1 | -27%
COc1ccccc1CNc1nc(-c2ccoc2)nc2ccccc12 | x | 15µM* | 26µM* | x | x | x
Cc1cc(C(=O)Nn2c(C3CCCCC3)nc3ccccc3c2=O)ccc1[N+](=O)[O-] | 7% | u | u | 20µM* | 51 | -54%
CCOC(=O)c1c(-c2ccc(C)o2)csc1NC(=O)CN(C)CC(=O)Nc1ccc(C)cc1 | 5% | u | u | -6% | 30 | -53%
